Measurements taken from PubChem BioAssay (Tox21).
Where “and” joins values, the source holds several entries; their conditions need not be identical. Equal values may be shown once. Results filed as inconclusive are left out. Calls of active or inactive are those of the source. Unless noted, the call rests on the fitted dose curve; in most records, active means well fitted curve in the direction sought with a large enough effect in the repeat runs; inconclusive means weak or mixed curves; inactive means no such curve, though single readings can be large; an effect the other way counts as inactive or inconclusive.

Legend:
[1] = target: Thyrotropin receptor (Homo sapiens) (UniProt P16473); assay: qHTS assay to identify small molecule antagonists of the thyroid stimulating hormone receptor (TSHR) signaling pathway (AID 1259385; calls by dose curve; further: nearly all actives have a fitted effect of over 20% in size)
Thyrotropin receptor (Homo sapiens), sequence (P16473 whole entry, looked up): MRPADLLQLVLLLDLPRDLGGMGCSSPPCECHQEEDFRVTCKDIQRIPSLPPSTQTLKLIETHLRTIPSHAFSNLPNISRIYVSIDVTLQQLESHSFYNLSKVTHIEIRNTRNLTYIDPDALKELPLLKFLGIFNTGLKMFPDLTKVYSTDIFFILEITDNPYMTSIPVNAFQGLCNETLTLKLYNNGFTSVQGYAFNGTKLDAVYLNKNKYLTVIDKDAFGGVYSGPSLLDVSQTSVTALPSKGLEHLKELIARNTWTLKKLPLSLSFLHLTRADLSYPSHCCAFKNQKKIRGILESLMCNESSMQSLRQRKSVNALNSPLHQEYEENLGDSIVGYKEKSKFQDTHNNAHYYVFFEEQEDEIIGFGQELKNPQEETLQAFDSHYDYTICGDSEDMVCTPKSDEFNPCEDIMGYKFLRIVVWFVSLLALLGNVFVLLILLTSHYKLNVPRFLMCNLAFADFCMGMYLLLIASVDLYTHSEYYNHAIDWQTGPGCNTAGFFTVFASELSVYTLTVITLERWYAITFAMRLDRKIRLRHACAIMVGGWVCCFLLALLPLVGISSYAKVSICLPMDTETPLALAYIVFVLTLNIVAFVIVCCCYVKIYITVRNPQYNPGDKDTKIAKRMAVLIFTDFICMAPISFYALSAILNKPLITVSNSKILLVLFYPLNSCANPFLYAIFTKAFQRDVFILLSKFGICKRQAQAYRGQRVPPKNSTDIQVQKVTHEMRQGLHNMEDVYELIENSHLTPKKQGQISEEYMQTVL
Method in brief: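 TSHR-HEK293 cells were plated and held 18 h at 37C/5% CO2, then given compound plus Ro20-1724 and stimulated with TSH at 1.5 ng/mL final. After 30 min at room temperature, cAMP was detected with cAMP-d2/anti-cAMP-cryptate (1 h) by fluorescence.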

[2] = qHTS assay to identify small molecule agonists of the estrogen receptor alpha (ER-alpha) signaling pathway in the presence of an antagonist - cell viability counter screen (AID 1259386);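 further: series mostly up to about 92 µM; cells exposed to compounds for 22 h at 37 °C before the viability read; nearly all actives have a fitted effect of over 30% in size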
Method in brief: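 Read-out: CellTiter-Fluor fluorescence after 1hr reagent incubation, measured in the same wells as the luciferase readout. VM7Luc4E2 cells were exposed to 15 compound concentrations with 10.0nM ICI-182,780 for 22hr at 37C.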

[3] = qHTS assay to identify small molecule agonists of the TGF-beta/Smad signaling pathway - cell viability counter screen (AID 1346829); further: top concentration of the series differs between compounds; nearly all actives have a fitted effect of over 45% in size
Method in brief: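 Tox21 qHTS format: SBE-bla HEK 293T cells treated with DMSO-dissolved compounds for 5 hr; CellTiter-Glo luminescence after 30 min at room temperature.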

[4] = qHTS assay to identify small molecule agonists of the TGF-beta/Smad signaling pathway (AID 1346859; active means well fitted activation curve with a large enough effect in the signal ratio in the repeat runs, not every such curve was filed as active; the % refers to the signal ratio; further: series mostly up to about 77 µM)
Method in brief: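 Beta-lactamase reporter activity downstream of Smad binding elements was measured in stably transfected HEK 293T cells; compounds were incubated for 5 hr, substrate for 2 hr at room temperature.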

[5] = target: Thyrotropin-releasing hormone receptor (Homo sapiens) (UniProt P34981); assay: qHTS assay to identify small molecule antagonists of the thyrotropin-releasing hormone receptor (TRHR) signaling pathway (AID 1346877; active means well fitted inhibition curve with a large enough effect in the repeat runs, not every such curve was filed as active; further: series mostly up to about 51 µM)
Thyrotropin-releasing hormone receptor (Homo sapiens), sequence (P34981 whole entry, looked up): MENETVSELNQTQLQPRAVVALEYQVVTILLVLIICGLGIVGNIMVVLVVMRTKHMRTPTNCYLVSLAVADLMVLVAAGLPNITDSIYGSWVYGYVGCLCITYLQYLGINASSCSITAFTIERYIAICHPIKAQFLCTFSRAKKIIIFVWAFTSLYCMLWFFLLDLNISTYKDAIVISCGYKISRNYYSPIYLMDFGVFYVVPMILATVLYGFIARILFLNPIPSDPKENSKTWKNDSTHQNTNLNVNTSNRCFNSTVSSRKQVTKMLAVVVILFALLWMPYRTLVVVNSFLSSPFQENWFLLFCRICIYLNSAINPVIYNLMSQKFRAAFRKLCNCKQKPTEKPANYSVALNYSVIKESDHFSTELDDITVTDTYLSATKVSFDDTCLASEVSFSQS
Method in brief: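 HEK293/TRHR cells, 18 h, 37 °C; Ca2+ dye 2 h; cpd 5 min RT; TRH 1 nM final; fluorescence read 3 min, 1 s intervals; 15 concs, triplicate.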

[6] = target: Thyrotropin-releasing hormone receptor (Homo sapiens) (UniProt P34981); assay: qHTS assay to identify small molecule agonists of the thyrotropin-releasing hormone receptor (TRHR) signaling pathway (AID 1346891; calls by dose curve;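 further: HEK293 cells expressing TRHR with calcium dye readout; series mostly up to about 58 µM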)
Method in brief: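 Overnight-plated (18 h, 37 °C, 5% CO2) TRHR-Hek293 cells; 2 h calcium dye at 37 °C; compound in DMSO; 3-min kinetic fluorescence read.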

[7] = Human pregnane X receptor (PXR) small molecule agonists, qHTS cell viability counter screen (AID 1346977); further: nearly all actives have a fitted effect of over 50% in size
Method in brief: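 After a 5hr pre-incubation, PXR-Luc HepG2 cells received compounds plus positive control in DMSO and were kept 24hr at 37C. Cell viability was quantified by fluorescence from CellTiter-Fluor added for the final hour.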

[8] = Caspase-3/7 induction in HepG2 cells by small molecules, qHTS assay (AID 1346978); further: nearly all actives have a fitted effect of over 15% in size
Method in brief: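 Wild-type HepG2 cells (2,000/well) were settled 5 h at 37 C, 5% CO2, then exposed to compounds in DMSO for 17 h. Caspase-3/7 activity was read by luminescence 30 min after adding Caspase-Glo 3/7 reagent at room temperature.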

[9] = Caspase-3/7 induction in CHO-K1 cells by small molecules, qHTS cell viability counter screen (AID 1346979); further: nearly all actives have a fitted effect of over 35% in size; further: potency means the concentration at half of the fitted maximal effect
Method in brief: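 Multiplexed with Caspase-Glo 3/7 in CHO-K1 cells, this counter screen added CellTiter-Fluor after 16hr of compound exposure and recorded fluorescence 1hr later.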

[10] = Caspase-3/7 induction in CHO-K1 cells by small molecules, qHTS assay (AID 1346980); further: nearly all actives have a fitted effect of over 15% in size
Method in brief: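 Wild-type cells were seeded at 1,500 per well and settled 5 hr at 37 C, 5% CO2, then exposed to DMSO-dissolved compounds for 17 hr. Caspase-Glo 3/7 reagent was added, and luminescence was read after 30min at room temperature.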

[11] = Caspase-3/7 induction in HepG2 cells by small molecules, qHTS cell viability counter screen (AID 1346981); further: series mostly up to about 92 µM; nearly all actives have a fitted effect of over 30% in size
Method in brief: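 Fluorescence read-out of live-cell protease activity (CellTiter-Fluor) after 1 hr with reagent. This was measured in the same wells as the caspase-3/7 luminescence, on HepG2 cells exposed to DMSO-dissolved compounds for 16 hr at 37 C.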

[12] = target: Nuclear receptor subfamily 1 group I member 2 (Homo sapiens) (UniProt O75469); assay: Human pregnane X receptor (PXR) small molecule agonists, qHTS assay (AID 1346982); further: nearly all actives have a fitted effect of over 35% in size; further: potency means the concentration at half of the fitted maximal effect
Nuclear receptor subfamily 1 group I member 2 (Homo sapiens), sequence (O75469 whole entry, looked up): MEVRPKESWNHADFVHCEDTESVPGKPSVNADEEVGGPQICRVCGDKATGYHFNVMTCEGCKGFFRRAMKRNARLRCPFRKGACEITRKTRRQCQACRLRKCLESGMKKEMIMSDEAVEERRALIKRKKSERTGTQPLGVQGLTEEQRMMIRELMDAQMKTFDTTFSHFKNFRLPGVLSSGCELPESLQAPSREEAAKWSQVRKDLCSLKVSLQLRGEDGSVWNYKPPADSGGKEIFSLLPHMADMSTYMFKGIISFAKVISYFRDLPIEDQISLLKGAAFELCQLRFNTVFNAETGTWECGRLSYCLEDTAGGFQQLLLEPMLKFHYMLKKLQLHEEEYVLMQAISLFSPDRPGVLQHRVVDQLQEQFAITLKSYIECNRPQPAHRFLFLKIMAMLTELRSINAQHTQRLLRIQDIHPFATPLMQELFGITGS
Method in brief: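 HepG2 PXR-Luc reporter line, 5% charcoal-stripped FBS; 5 hr pre-incubation, compound (DMSO) 24 hr at 37 C/5% CO2; ONE-Glo 30 min RT; luminescence read-out.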

[13] = target: Progesterone receptor (Homo sapiens) (UniProt P06401); assay: qHTS assay to identify small molecule agonists of the progesterone receptor (PR) signaling pathway (AID 1346784; calls by dose curve; further: nearly all actives have a fitted effect of over 30% in size)
Progesterone receptor (Homo sapiens), sequence (P06401 whole entry, looked up): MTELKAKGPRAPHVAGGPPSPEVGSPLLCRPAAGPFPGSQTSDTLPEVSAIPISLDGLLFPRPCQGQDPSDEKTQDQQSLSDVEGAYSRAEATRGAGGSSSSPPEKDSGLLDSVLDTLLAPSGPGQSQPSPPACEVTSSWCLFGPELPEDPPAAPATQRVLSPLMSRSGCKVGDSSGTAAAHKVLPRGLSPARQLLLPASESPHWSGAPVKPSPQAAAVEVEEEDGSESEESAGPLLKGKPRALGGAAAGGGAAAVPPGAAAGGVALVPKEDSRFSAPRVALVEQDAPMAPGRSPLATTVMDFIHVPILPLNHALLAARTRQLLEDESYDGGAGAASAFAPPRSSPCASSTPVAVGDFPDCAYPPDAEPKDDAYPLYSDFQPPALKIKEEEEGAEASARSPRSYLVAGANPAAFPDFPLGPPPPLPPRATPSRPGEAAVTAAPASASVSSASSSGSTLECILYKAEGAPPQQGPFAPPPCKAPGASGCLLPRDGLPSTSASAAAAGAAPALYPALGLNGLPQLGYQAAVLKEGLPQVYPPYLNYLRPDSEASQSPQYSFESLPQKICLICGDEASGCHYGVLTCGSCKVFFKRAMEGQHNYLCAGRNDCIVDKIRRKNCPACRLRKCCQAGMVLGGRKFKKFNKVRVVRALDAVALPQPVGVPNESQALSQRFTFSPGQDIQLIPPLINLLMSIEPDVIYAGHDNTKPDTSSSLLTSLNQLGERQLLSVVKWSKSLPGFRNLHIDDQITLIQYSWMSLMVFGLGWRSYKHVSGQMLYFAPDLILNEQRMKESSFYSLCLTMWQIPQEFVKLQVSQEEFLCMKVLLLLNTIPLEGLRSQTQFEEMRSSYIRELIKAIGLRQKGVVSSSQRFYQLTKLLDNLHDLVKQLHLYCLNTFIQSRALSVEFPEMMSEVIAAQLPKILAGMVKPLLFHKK
Method in brief: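 Seed PR-UAS-bla HEK 293T cells (2% charcoal-stripped FBS), incubate 6 hr at 37C; add compounds in DMSO, 16 hr at 37C; add LiveBLAzer B/G substrate, 2 hr RT; read fluorescence intensity.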

[14] = target: Progesterone receptor (Homo sapiens) (UniProt P06401); assay: qHTS assay to identify small molecule antagonists of the progesterone receptor (PR) signaling pathway (AID 1346795; active means well fitted inhibition curve with a large enough effect in the signal ratio in the repeat runs, not every such curve was filed as active; the % refers to the signal ratio)
Method in brief: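 Screening used a GripTite HEK293T line with PR-responsive UAS-beta-lactamase. Cells were challenged with compound in the presence of 1 nM R5020 final for 16 hr at 37C; B/G FRET substrate, 2 hr room temperature, fluorescence.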

[15] = qHTS assay to identify small molecule antagonists of the progesterone receptor (PR) signaling pathway - cell viability counter screen (AID 1346798); further: series mostly up to about 92 µM; nearly all actives have a fitted effect of over 50% in size
Method in brief: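 Measures cytotoxicity in parallel with the PR antagonist reporter read: HEK293T PR-UAS-bla cells get compound and R5020 for 16 hr, and remaining viable cells are quantified by CellTiter-Glo luminescence.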

[16] = qHTS assay to identify small molecule agonists of the progesterone receptor (PR) signaling pathway - cell viability counter screen (AID 1346799; calls by dose curve; further: nearly all actives have a fitted effect of over 45% in size)
Method in brief: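 Using the same plates as the PR reporter screen, HEK293T PR-UAS-bla cells received compounds for 16 hr at 37C and were then lysed with CellTiter-Glo; luminescence was read 30 min later at room temperature.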

[17] = qHTS assay to identify small molecule antagonists of the TGF-beta/Smad signaling pathway - cell viability counter screen (AID 1346824); further: nearly all actives have a fitted effect of over 50% in size
Method in brief: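 SBE-bla HEK 293T cells were plated overnight at 37 C, then given compounds in DMSO plus TGF-beta1 (added as 0.25 ng/mL solution) for 5 hr. After the bla read, CellTiter-Glo was added to the same wells and luminescence read after 30 min at room temperature.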

[18] = target: Nuclear receptor subfamily 1 group I member 2 (Homo sapiens) (UniProt O75469); assay: CYP3A4 induction through human pregnane X receptor (PXR) by small molecules, qHTS assay (AID 1346984); further: nearly all actives have a fitted effect of over 40% in size
Method in brief: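 HepG2-derived DPX-2 line carrying PXR plus a CYP3A4-promoter luciferase reporter; cells plated 5 hr, compound-exposed 24 hr at 37C. CYP3A4 activity probed with 3uM (final) Luciferin-IPA for 3hr, then luciferase read after One-Glo.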

[19] = target: Nuclear receptor subfamily 1 group I member 2 (Rattus norvegicus) (UniProt Q9R1A7); assay: Rat pregnane X receptor (rPXR) activation by small molecules, qHTS assay (AID 1346983); conditions: rPXR luciferase reporter cells, One-Glo luminescence, 24 h; stronger effect = higher value; further: nearly all actives have a fitted effect of over 20% in size
Nuclear receptor subfamily 1 group I member 2 (Rattus norvegicus), sequence (Q9R1A7 whole entry, looked up): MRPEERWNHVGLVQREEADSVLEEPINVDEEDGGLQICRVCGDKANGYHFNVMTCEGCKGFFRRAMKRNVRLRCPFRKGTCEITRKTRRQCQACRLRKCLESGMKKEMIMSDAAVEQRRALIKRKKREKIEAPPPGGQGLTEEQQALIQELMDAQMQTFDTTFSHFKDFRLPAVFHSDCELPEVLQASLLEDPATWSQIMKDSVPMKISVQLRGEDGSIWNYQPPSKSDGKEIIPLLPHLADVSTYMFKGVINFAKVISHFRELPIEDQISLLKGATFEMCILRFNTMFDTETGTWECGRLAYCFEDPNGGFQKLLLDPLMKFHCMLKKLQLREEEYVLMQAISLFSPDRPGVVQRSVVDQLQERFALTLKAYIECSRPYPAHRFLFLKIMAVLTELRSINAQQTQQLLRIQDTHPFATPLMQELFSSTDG
Method in brief: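 Cell-based rPXR luciferase reporter assay, 2,000 cells per well, rested 5hr at 37 C before compound addition in DMSO, then 24 hr at 37 C. One-Glo reagent was added and luminescence read after 30 min at room temperature.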

[20] = target: Nuclear receptor subfamily 1 group I member 2 (Homo sapiens) (UniProt O75469); assay: Human pregnane X receptor (PXR) activation by small molecules, qHTS assay (AID 1346985); further: nearly all actives have a fitted effect of over 40% in size
Method in brief: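 DPX-2 cells (HepG2 co-transfected with a PXR response element and a CYP3A4-promoter luciferase construct) were seeded at 2,000 per well, rested 5 hr at 37C, then exposed to DMSO-dissolved compounds for 24 hr. Activation was read as luciferase luminescence.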
On the % scale 0 is the no-effect control and ±100 the full control effect.

CC(C)(c1ccc(O)cc1)c1ccc(O)cc1
inactive: Potency [1] | Potency [2] | outcome [3] | outcome [4] | outcome [5] | outcome [6] | Potency [7] | Potency [8] | outcome [10] | Potency [11]
active: Potency [9] 69.8 µM | Potency [12] 24.1 µM and 9.86 µM

CCOC(=O)c1cccc(N)c1
inactive: Potency [1] | Potency [13] | Potency [14] | Potency [15] | Potency [16] | Potency [17] | outcome [3] | outcome [4] | outcome [5] | outcome [6] | Potency [7] | Potency [8] | Potency [9] | outcome [10] | Potency [11] | Potency [12] | Potency [18]

CCC(C)C1CCCCC1=O (centres undefined)
inactive: Potency [1] | Potency [15] | Potency [16] | Potency [17] | outcome [3] | outcome [4] | outcome [5] | outcome [6] | Potency [7] | Potency [8] | Potency [9] | outcome [10] | Potency [11] | Potency [12]

Cc1cccc(C)c1NC(=O)C(C)N (centres undefined)
inactive: Potency [1] | Potency [15] | outcome [3] | outcome [4] | Potency [7] | Potency [8] | Potency [9] | outcome [10] | Potency [11] | Potency [12] | max activation [19] -0.615% | Potency [18] | Potency [20]

C=C(C)CS(=O)(=O)O
inactive: Potency [1] | Potency [13] | Potency [14] | Potency [15] | Potency [16] | outcome [3] | outcome [4] | outcome [5] | outcome [6] | Potency [7] | Potency [8] | Potency [9] | Potency [11] | Potency [12]

CN1CC(=O)NC1=N
inactive: Potency [1] | Potency [14] | Potency [16] | Potency [17] | outcome [3] | outcome [4] | outcome [6] | Potency [7] | Potency [8] | Potency [9] | Potency [11] | Potency [12] | max activation [19] -5.88% | Potency [18] | Potency [20]

CCOC(C)(C)C
inactive: Potency [1] | Potency [14] | Potency [16] | Potency [17] | outcome [3] | outcome [4] | outcome [5] | outcome [6] | Potency [7] | Potency [8] | Potency [9] | outcome [10] | Potency [11] | Potency [12]

C=CCCCCCCCCC=O
inactive: Potency [1] | Potency [13] | Potency [14] | outcome [3] | outcome [4] | Potency [7] | Potency [8] | Potency [9] | outcome [10] | Potency [11] | Potency [12]

c1cnc(N2CCN(Cc3ccc4c(c3)OCO4)CC2)nc1
inactive: Potency [1] | Potency [13] | Potency [15] | Potency [16] | outcome [3] | outcome [4] | outcome [5] | outcome [6] | Potency [7] | Potency [8] | Potency [9] | outcome [10] | Potency [11] | Potency [12]
